High-throughput results: PubChem, National Center for Advancing Translational Sciences (NCATS)
In the library only some 1.3% were active in any assay of this set; here they are far more common.
TrxR1 substrate = qHTS Assay for Substrates of Mammalian Selenoprotein Thioredoxin Reductase 1 (TrxR1): qHTS | Thioredoxin reductase 1, cytoplasmic (Rattus norvegicus), O89049 | purified TrxR1 substrate turnover, NADPH consumption readout | Potency, µM (series often up to 114 µM), for the others: top-dose activity change, negative = substrate turnover | hit rate 0.01% among 390,000 | AID 588456, 2011; also: potency is read from the fitted curve at half-maximal effect; nearly all actives have a fitted effect of over 50% in size
Target sequence (O89049 whole entry, looked up): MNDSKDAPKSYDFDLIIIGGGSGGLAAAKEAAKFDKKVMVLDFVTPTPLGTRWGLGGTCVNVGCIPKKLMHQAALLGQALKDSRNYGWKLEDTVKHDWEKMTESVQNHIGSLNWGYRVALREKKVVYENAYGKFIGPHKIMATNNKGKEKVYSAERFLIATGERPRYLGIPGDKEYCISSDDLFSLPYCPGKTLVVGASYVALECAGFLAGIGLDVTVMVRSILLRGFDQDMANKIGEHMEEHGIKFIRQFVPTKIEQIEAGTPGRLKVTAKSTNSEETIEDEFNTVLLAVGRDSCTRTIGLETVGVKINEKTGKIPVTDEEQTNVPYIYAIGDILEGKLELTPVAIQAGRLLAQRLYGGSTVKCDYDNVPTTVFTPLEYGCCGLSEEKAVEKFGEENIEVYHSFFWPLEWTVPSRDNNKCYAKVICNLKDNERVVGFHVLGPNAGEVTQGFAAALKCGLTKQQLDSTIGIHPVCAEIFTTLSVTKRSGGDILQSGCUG
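Rat TrxR1, dispensed at 90 nM, was prereduced with 400 uM NADPH (final) for 5 min at ~22 deg C, then incubated with compound 15 min before 400 uM selenite. A first-read NADPH fluorescence drop versus no-compound background flagged substrates.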
rTrxR1 inhibitor = qHTS Assay for Inhibitors of Mammalian Selenoprotein Thioredoxin Reductase 1 (TrxR1): qHTS; Thioredoxin reductase 1, cytoplasmic (Rattus norvegicus), O89049; recombinant rTrxR1, NADPH fluorescence consumption, selenite substrate; Potency, µM (doses to about 114 µM), without a hit: top-dose activity change, negative = inhibition, hits mostly inhibitors; hit rate 1% among 390,000; AID 588453, 2011; also: potency is read from the fitted curve at half-maximal effect; nearly all actives have a fitted effect of over 65% in size
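Rat TrxR1 (90 nM in the dispensed reagent) was pre-reduced with 400 uM NADPH for 5 min at room temperature, then incubated with compound for 15 min. After 400 uM selenite was added, NADPH fluorescence (Ex 340/Em 450 nm) was followed for 8 min.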
GALK inhibitor = qHTS Assay for Inhibitors of Human Galactokinase (GALK); Purified GALK, Kinase-Glo residual ATP luminescence; P51570; Potency, µM (top dose mostly 57.5 µM), without a hit: at the highest dose activity change, negative = inhibition, usual class: inhibitors; hit rate 0.007% among 270,000; also: potency is read from the fitted curve at half-maximal effect
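Quantitative HTS: GALK 5 nM, ATP 35 uM, galactose 100 uM, 1 h room temperature, then luciferase-based ATP detection.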
KAT2A inh = qHTS Assay for Inhibitors of GCN5L2 | Potency, µM (series often up to 58.9 µM), for the others: top-dose activity change, negative = inhibition, actives largely listed as inhibitors | hit rate 0.21% among 390,000 | GCN5L2 HAT assay, ThioGlo1 CoA-SH fluorescence | AID 504327, 2011; also: potency is read from the fitted curve at half-maximal effect
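Free CoA generated was detected with ThioGlo1 (50uM) fluorescence at Ex340nm/Em540nm, read immediately and after 20 min at room temperature. Enzyme, 20 nM in HEPES pH 7.5 buffer, saw compounds 15 min before adding 75uM H3(1-25) peptide and 70uM acetyl-CoA.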
Giardia killer = Small Molecules that selectively kill Giardia lamblia: qHTS; Giardia lamblia trophozoite viability; activity change, % at 7.66 µM, hits read low; AID 540267, 2011; hit rate 0.15% among 340,000; in the data active = activity change below about -80%; inconclusive = between about -30% and that limit;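 also: parasites exposed to compound for two days anaerobically before the ATP read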
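Each well holds 100 Giardia trophozoites and compound. After two days (48 hrs) at 37 deg C in anaerobic conditions, ATP is quantified by luminescence.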
Pin1 inhibitor = qHTS Assay to Find Inhibitors of Pin1 | Peptidyl-prolyl cis-trans isomerase NIMA-interacting 1 (Homo sapiens), Q13526 | Pin1 FP peptide displacement, HiFluor488, 10 min | Potency, µM (top dose mostly 115 µM), without a hit: top-dose activity, negative = inhibition, actives largely listed as inhibitors | hit rate 0.009% among 390,000 | AID 504891, 2011; active = well fitted inhibition curve with a large enough effect in the polarisation, with a control signal flat, not every such curve was filed as active; inconclusive = small, poorly fitted or top-dose-only effect, or effect the other way, or a change in a side signal; inactive = no such curve, though single readings can be large or run the other way; the % refers to the polarisation; also: potency is read from the fitted curve at half-maximal effect
Target sequence (Q13526 whole entry, looked up): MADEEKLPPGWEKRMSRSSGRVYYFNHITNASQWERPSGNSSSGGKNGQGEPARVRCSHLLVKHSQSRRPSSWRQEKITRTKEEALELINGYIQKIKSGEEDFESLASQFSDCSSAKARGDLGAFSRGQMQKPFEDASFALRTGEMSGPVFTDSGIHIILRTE
An asterisk follows results filed as active; u = inconclusive; x = not tested or not shown; [ ] = remark or other dose. Unless noted, calls follow the shape of the dose curve; as a rule, active = well fitted curve in the direction sought with a large enough effect; inconclusive = small, poorly fitted or top-dose-only effect, or another doubt; inactive = no such curve, though single readings can be large; an effect the other way counts as inactive or inconclusive. % is scaled to controls: 0 for no effect and ±100 for the full control effect.

SMILES	TrxR1 substrate	rTrxR1 inhibitor	GALK inhibitor	KAT2A inh	Giardia killer	Pin1 inhibitor
N#CC1(NC(=O)Cn2ncc(Cl)c(Cl)c2=O)CCCCC1	9%[57.1 µM]	5µM*	x	-10%	-9	-1%
Cc1cc(C#Cc2c(-c3ccccc3)n(C)c3ccccc23)ccc1F	14%	35µM*	x	-7%	3	u
O=C1CN(C(=O)COC(=O)c2ccc(N3CCCCCC3)c([N+](=O)[O-])c2)c2ccccc2N1	6%[57.1 µM]	12%[57.1 µM]	0%	-6%	-3	-1%
COc1ccc(N(Cc2ccccc2)C(=O)c2nc(S(C)(=O)=O)ncc2Cl)cc1	7%	1µM*	x	1%	x	9%
COc1ccc(CCCc2nnc(SCC(=O)Nc3ccc(C)cc3)o2)cc1C	1%[57.1 µM]	17%[57.1 µM]	x	-3%	x	0%
ON=C1c2ccccc2-c2ccc(F)cc21	8%[11.4 µM]	6%[11.4 µM]	x	x	-2	-8%
CN1CCN(c2ncc3nc(-c4ccccc4)c(=O)n(-c4ccccc4)c3n2)CC1	x	x	x	22µM*	x	x
Cc1cc(C)cc(Cn2ncc(Cl)c(Cl)c2=O)c1	4%	6.3µM*	0%	-1%	5	10%
Cc1cc(C)c(C)c(S(=O)(=O)ON2C(=O)c3ccccc3C2=O)c1C	26%	1.3µM*	-3%	-1%	9	9%
Cc1ccc(C(=O)Nc2nnc(SCC(=O)N3CCCc4ccccc43)s2)cc1	11%	23%	-3%	-7%	-125*	32%
C#CCOCCOCCOCCNc1nc(N2CCN(C(=O)[C@H](CCCCN)n3cc([C@@H](N)C(C)CC)nn3)CC2)nc(N2CCN(C(=O)[C@H](Cc3cc4ccccc4[nH]3)n3cc([C@@H](N)CC(C)C)nn3)CC2)n1 (stereo not given in full)	1%	25µM*	6%	3%	18	10%
Cc1cc(C)cc(NS(=O)(=O)CCCS(=O)(=O)Nc2cc(C)cc(C)c2)c1	-2%[2.29 µM]	-6%[2.29 µM]	x	x	-4	-1%
Cc1nc2ccccc2n1/N=C/c1ccc([N+](=O)[O-])s1	4%[57.1 µM]	-14%[57.1 µM]	0%	-2%	u	u
COc1cccc(NC(=O)Cn2cc(S(=O)(=O)Cc3ccccc3F)c3ccccc32)c1	-1%	14%	x	-12%	x	23%
COc1ccc(C(C)=O)cc1COC(=O)CCNS(=O)(=O)c1ccc(C)cc1	2%	u	x	0%	5	0%
COc1ncc2nc(-c3ccc(F)cc3)c(=O)n(C)c2n1	x	x	x	-11%	x	x
Cc1ccc(S(=O)(=O)N2CCN(CCc3ccccc3)CC2)c(C)c1	5%[57.1 µM]	18%	x	-2%	9	-12%
COc1cccc(C2c3c(ncn(-c4ccccc4-c4ccccc4)c3=N)Oc3ccc4ccccc4c32)c1 (stereo not given)	x	x	x	x	x	17%
Cc1ccc(NC(=O)c2cc(N3C(=O)CCC3=O)ccc2N2CCOCC2)cc1	-18%[57.1 µM]	-14%	1%	-5%	0	-10%
Cc1ccc(-c2cc(-c3ccccc3)nc(NN)n2)cc1	-2%	1%	1%	-7%	-5	1%
Cc1ccc2[nH]c(=O)c(C(c3nnnn3CCc3ccccc3)N3CCOCC3)cc2c1 (stereo not given)	16%	-30%	0%	-15%	-16	2%
COc1cc2nc(Cl)nc(NC3CCN(C)CC3)c2cc1OC	-2%	5%	x	x	x	x
Cc1cccc(CS(=O)(=O)c2ncc(Cl)c(C(=O)Nc3nnc(C(C)C)s3)n2)c1	-2%	25µM*	3%	0%	-4	0%
O=c1c(C(c2ccc(F)cc2)c2c(O)nc3n(c2=O)CCS3)c(O)nc2n1CCS2	6%[57.1 µM]	13µM*	5%	-2%	7	-4%
CN(CC(=O)Nc1cccc(Cl)c1)S(=O)(=O)c1ccc2c(c1)n(C)c(=O)c(=O)n2C	-7%	25µM*	3%	-1%	1	7%
SMILES	TrxR1 substrate	rTrxR1 inhibitor	GALK inhibitor	KAT2A inh	Giardia killer	Pin1 inhibitor
COc1cc(Nc2ccccc2Cl)c([N+](=O)[O-])nc1[N+](=O)[O-]	-4%[57.1 µM]	0.4µM*	1%	-8%	-26	u
O=C(NCc1ccccn1)C1CCCN(S(=O)(=O)c2cc(Cl)ccc2Cl)C1 (stereo not given)	0%	8%	x	x	-83*	1%
Cc1cc(C)nc(NN2C(=O)/C(=C/c3ccccc3)SC2=S)n1	3%	14%	-1%	4%	1	1%
C[N+]1(CC(=O)c2cccc([N+](=O)[O-])c2)CCOCC1	7%	19%	x	x	x	x
C=CCC(O)(CCN1CCCCC1)c1ccccc1 (stereo not given)	10%[57.1 µM]	5%[57.1 µM]	1%	1%	-3	-1%
CCOC(=O)C1CCN(C(=O)CSc2n[nH]c(-c3ccc(OC)cc3)n2)CC1	4%[57.1 µM]	13%[57.1 µM]	x	-9%	x	-1%
CC1(C)Cc2c(C#N)c(N3CCN(C(=O)c4ccccc4)CC3)nc(-c3ccco3)c2CS1	6%	32µM*	-5%	u	0	-28%
CCN1CCN(Cc2c(O)ccc3c(C)cc(=O)oc23)CC1	896%	u	-4%	-21%	32	-4%
CCCCS(=O)(=O)/C=C\C=C/S(=O)(=O)CCCC	9%[57.1 µM]	3.5µM*	1%	-7%	-17	-2%
Cc1cccc(C(=O)N2c3ncnn3C3(CCCCC3)[C@@H]3CCCC[C@@H]32)c1	-12%	-11%	x	-2%	x	-11%
COc1ccc(-c2csc(-c3ccc(O)cc3)n2)cc1	2%	56µM*	0%	-12%	7	-11%
COc1ccc(CCN(C)C(=O)COC(=O)/C=C/c2ccc(C)o2)cc1OC	-14%	16µM*	x	-30%	7	10%
CCOC(=O)CCc1c(C)c2cc3c(c(C)c2oc1=O)OCN(CCc1ccccc1OC)C3	379%	-18%	x	-23%	x	u
O=C(NCc1ccco1)C1Cc2ccccc2CN1S(=O)(=O)c1ccccc1F (stereo not given)	-1%	16µM*	x	x	1	u
COc1ccc(CNC(=O)c2c(C)oc3c2C(=O)c2ccccc2C3=O)cc1	-4%	16%	x	0%	u	4%
CC1(C)CC(=O)C2=C(C1)N(c1ccccc1)C(N)=C(C#N)C2c1cccnc1 (stereo not given)	2%	79µM*	7%	1%	-19	-8%
CCCCCCCCCC(=O)O	0%	14%	x	-3%	-19	-10%
CCC(C)[C@@H](NC(=O)OC(C)(C)C)c1nnc(S(=O)(=O)Cc2cccc(C)c2)o1 (stereo not given in full)	-15%	1.8µM*	-2%	-3%	1	0%
COC(=O)CN=Cc1c(C)[nH]n(-c2ccccc2)c1=O	-14%[57.1 µM]	16%[57.1 µM]	-1%	0%	1	-1%
O=C(Nc1ccc2c(c1)CCCN2C(=O)c1cccs1)c1ccccc1Cl	-2%[57.1 µM]	2%[57.1 µM]	x	-11%	x	-2%
O=C(Nc1ccccc1)NN(C(=O)CCl)c1ccccc1	6%	7.9µM*	-1%	-1%	11	1%
COc1cc2c(cc1OC)C(C)N(C(=O)c1cccs1)CC2 (stereo not given)	-6%	5%[57.1 µM]	3%	2%	-15	-2%
COC(=O)c1ccc(NCc2cc(O)ccc2O)cc1O	-13%	u	x	x	-16	4%
O=C(Nc1cccc(C(F)(F)F)c1)Nc1cc(Cl)ccc1C(=O)O	x	x	x	22µM*	x	x
